Source: PubChem BioAssay
This is a sample that favours compounds with a hit; in the whole collection about 3.6% have one here.
Sfp PPTase inh – Sfp phosphopantetheinyl transferase inhibition; AID 1490; hit rate 3.5% among 310,000; Biochemical Sfp PPTase activity, qHTS; Potency, µM, for the others: largest response in the series, negative = inhibition, actives largely listed as inhibitors;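 note: the enzyme is Sfp with the accession as filed and its product quenches rhodamine fluorescence; 0% = enzyme reaction without inhibitor and -100% = no enzyme wells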
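Buffer: 50 mM Hepes-Na pH 7.6, 10 mM MgCl2, 0.01% Nonidet P-40, 0.01% BSA. Enzyme 15 nM, pre-exposed to compound 15 min; substrates then added and fluorescence change tracked over 30 min.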
KDM4E inh – inhibitors of human JMJD2E histone demethylase | B2RXH2 | JMJD2E catalytic domain, FDH-coupled NADH fluorescence (FDH is formaldehyde dehydrogenase) | Potency, µM (top dose mostly 57.1 µM), for inactives: at the top dose activity change, negative = inhibition, most hits filed as inhibitors | hit rate 1.6% among 230,000 | AID 2147; active = well fitted inhibition curve with a large enough effect, not every such curve was filed as active; inconclusive = small, poorly fitted or top-dose-only effect, or another doubt; inactive = no such curve, though single readings can be large or run the other way;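 note: 0% = wells with enzyme and -100% = buffer wells without enzyme; nearly all actives have a fitted effect of over 50% in size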
Target sequence (B2RXH2 1-337 limits assumed): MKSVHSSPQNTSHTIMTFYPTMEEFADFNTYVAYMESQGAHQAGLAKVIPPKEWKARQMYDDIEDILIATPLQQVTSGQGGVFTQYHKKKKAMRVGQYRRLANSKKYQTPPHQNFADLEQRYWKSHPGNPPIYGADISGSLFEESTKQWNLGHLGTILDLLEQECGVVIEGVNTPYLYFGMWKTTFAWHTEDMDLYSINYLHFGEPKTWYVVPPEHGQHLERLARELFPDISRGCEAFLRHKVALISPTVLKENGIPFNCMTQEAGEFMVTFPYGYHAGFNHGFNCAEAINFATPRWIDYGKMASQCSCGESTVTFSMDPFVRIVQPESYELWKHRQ
NPSR antag – neuropeptide S receptor (human) antagonism, cAMP; Q6W5P4; CHO-NPSR cells, cAMP TR-FRET, antagonist mode; Potency, µM (titrated, usually from 38.3 µM), for the others: top-dose activity change, negative = inhibition, most hits filed as inhibitors; hit rate 1% among 220,000; note: % is set by controls: 0 for no effect and ±100 for the full control effect; nearly all actives have a fitted effect of over 50% in size
Target sequence (Q6W5P4 whole entry, looked up): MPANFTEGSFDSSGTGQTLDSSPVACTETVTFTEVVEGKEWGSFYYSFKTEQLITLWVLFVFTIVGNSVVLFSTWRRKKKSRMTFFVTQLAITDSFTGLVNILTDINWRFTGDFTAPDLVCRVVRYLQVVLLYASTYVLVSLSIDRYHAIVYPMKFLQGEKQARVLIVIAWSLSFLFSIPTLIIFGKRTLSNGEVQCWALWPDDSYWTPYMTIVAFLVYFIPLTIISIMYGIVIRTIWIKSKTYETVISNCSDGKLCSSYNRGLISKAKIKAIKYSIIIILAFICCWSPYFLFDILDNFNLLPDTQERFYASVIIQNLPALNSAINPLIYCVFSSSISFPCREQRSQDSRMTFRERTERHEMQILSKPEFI
Epigenetic reg – derepresses silenced GFP reporter in murine cells; Potency, µM (series often up to 53.9 µM), without a hit: at the top dose GFP activation, most hits filed as activators; hit rate 0.2% among 280,000; murine LDR cells, GFP reporter derepression, 30 h; note: % of control where 0% means no effect; nearly all actives have a fitted effect of over 60% in size
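Derepression of a silenced CMV-GFP reporter in murine LDR cells is scored by enumerating GFP-positive cells with a laser-scanning microplate cytometer after 30 hours of treatment at 37 C.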
IMPase Li cell – cell-permeable IMPase inhibitors with lithium potentiation; hit rate 0.35% among 210,000; Potency, µM (titrated, usually from 59.4 µM), inactives show at the highest dose activity, negative = IMPase inhibition, hits mostly inhibitors; CHO-M1 cells, IP1 TR-FRET (IP-One), carbachol + lithium; AID 1457;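 note: IP1 builds up when IMPase is blocked and the TR-FRET signal falls; plate controls were basal vehicle for no effect and high inhibitor control for full effect; nearly all actives have a fitted effect of over 50% in size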
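CHO-M1, 2000 cells/well, 16–30 h culture; cpd + low Li+, 30 min 37C; lysis with d2-IP1/Eu-anti-IP1 Ab, 10 min RT; TR-FRET 665/620 ratio and 620 channel; AC50 via Hill.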
KAT2A inh – GCN5L2 (KAT2A) acetyltransferase inhibition. GCN5L2 HAT assay, ThioGlo1 CoA-SH fluorescence. Potency, µM (highest dose often 58.9 µM), without a hit: at the highest dose activity change, negative = inhibition, usual class: inhibitors. hit rate 0.21% among 390,000. AID 504327; note: % is set by controls: 0 for no effect and ±100 for the full control effect
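ThioGlo1-coupled HAT assay: 20nM GCN5L2, 70uM acetyl-CoA, 75uM H3(1-25) peptide, pH 7.5. Fluorescence read at 340/540nm at start and after 20 min at room temperature.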
* = called active by the depositor; ? = inconclusive; . = not tested or not shown; [ ] = remark or other dose. Unless noted, calls come from the whole dose curve; as a rule, active = well fitted curve in the direction sought with a large enough effect; inconclusive = small, poorly fitted or top-dose-only effect, or another doubt; inactive = no such curve, though single readings can be large; an effect the other way counts as inactive or inconclusive. Potency is the fitted concentration of half-maximal effect.

SMILES	Sfp PPTase inh	KDM4E inh	NPSR antag	Epigenetic reg	IMPase Li cell	KAT2A inh
O=C(CCN1CCCCC1)c1ccc2c(c1)OCCO2	-14%	-4%	3%[46.1 µM]	0%	9%[38.3 µM]	0%
COc1ccc(C2NC3=C(CCC3)C3(C#N)C4(N=C(N)C23C#N)OCCO4)cc1 (stereo unspecified)	-5%	5%	?	20%	21%[38.3 µM]	1%
O=c1[nH]cnc2nc(-c3ccccc3)c(-c3ccccc3)nc12	-1%	3.2µM*	-11%[46.1 µM]	2%	-1%	-5%
COc1ccc2cc(CNc3ccccc3)c(=O)n(CC(=O)Nc3ccc(C)cc3C)c2c1	.	.	.	6%	.	-9%
c1cncc(CNc2cc(-c3ccoc3)ncn2)c1	56µM*	.	.	.	-8%	-7%
Cc1ccc(OCCC(=O)NCCc2ccc(S(N)(=O)=O)cc2)cc1	4%	3%	11%	1%	0%	-1%
COc1cccc(CN2C(=O)c3ccccc3Sc3ccc(C(=O)NCCc4ccc(C)cc4)cc32)c1	.	.	.	2%	.	-6%
Cc1cnc(CNc2cc(-c3ccoc3)ncn2)cn1	28µM*	?	.	2%	13%	-6%
CSC1=N/C(=C\c2ccccc2F)C(=O)S1	56µM*	-5%	-3%[46.1 µM]	-6%	.	-5%
O=C(Nc1ccc(Cl)cc1)[C@@H]1[C@@H]2C(=O)N(c3ccc(Cl)cc3)C(=O)[C@@H]2[C@H]2C=CC=NN21	45µM*	-21%	-24%[46.1 µM]	-1%	-2%[38.3 µM]	-9%
COc1ccc([N+](=O)[O-])cc1C(=O)C(=O)c1ccccc1	-2%	.	.	.	.	1%
COc1ccc(-n2c(=O)c(-c3ccc(Cl)cc3)nc3cnc(N(C)C)nc32)cc1	-1%	.	.	.	2.8µM*	-3%
CCOn1c(=O)c(C)[n+]([O-])c2ccccc21	15%	?	8%[46.1 µM]	20µM*	1%	0%
CCOC(=O)C1=C(C)NC2(O)c3ccccc3C(=O)C12O (stereo unspecified)	79µM*	-4%	-4%[46.1 µM]	-4%	0%[38.3 µM]	-15%
Cc1c(Cl)c(C(=O)NNC(=S)Nc2ccccc2)nn1C	5%	10µM*	-7%[46.1 µM]	1%	2%[38.3 µM]	-6%
CCCC[C@@H]1CCCO[C@@](C(=O)NCc2ccccc2)(C(F)(F)F)C1	8%	.	.	.	.	.
CCN(CC)S(=O)(=O)c1cc(NC(=O)COC(=O)c2ccc(NC(=O)CC#N)cc2)ccc1C	0%	4µM*	1%	0%	-7%	-9%
COC(=O)/C(=C/c1c[nH]c2ccccc12)NC(C)=O	6%	20µM*	9%	1%	-1%	1%
c1cncc(-c2nc(NCc3ccc4c(c3)OCO4)c3ccccc3n2)c1	45µM*	-8%	?	-2%	.	-1%
Cc1c(CC(=O)O)c(=O)oc2c(C)c3occ(-c4ccc(F)cc4)c3cc12	35µM*	.	.	.	.	-2%
CC(=O)OC1OCCOC1NC(=S)NCc1ccco1 (stereo unspecified)	22µM*	-4%	-10%	5%	1%	-2%
Cc1ccc(S(=O)(=O)N2CCC(c3nnc(-c4cccc(C)c4)o3)CC2)cc1	.	.	.	?	.	-7%
O=C(CN1C(=O)c2cccc3cccc1c23)Nc1ccc2c(c1)OCO2	8%	?	-5%[46.1 µM]	-2%	-8%[38.3 µM]	3.5µM*
Cc1ccc(NC(=O)CN(C)C2CCCCC2)cc1Br	56µM*	-2%	24%	-1%	12%	2%
CCCC(=NCCc1c(C)[nH]c2ccccc12)C1=C(O)CC(c2ccccc2)CC1=O (stereo unspecified)	6%	0%	-58%	2%	15%	-5%
SMILES	Sfp PPTase inh	KDM4E inh	NPSR antag	Epigenetic reg	IMPase Li cell	KAT2A inh
S=C(c1ccc(-c2ccc(Cl)cc2)o1)N1CCCCC1	20µM*	-5%	-9%[46.1 µM]	0%	22%[38.3 µM]	-4%
Oc1cccc2ccc(/C=C/c3ccccc3Cl)nc12	9%	.	.	.	.	-4%
CN(C)c1ccc(O)c2c1C[C@@H]1C[C@H]3C(N(C)C)C(=O)C(C(N)=O)=C(O)[C@@]3(O)C(=O)C1=C2O (stereo partly specified)	2%	?	.	-1%	.	1%
CC(=O)/C(=N\Nc1ccccc1)Sc1nncn1C	20µM*	-2%	21%	-2%	1%	-6%
COc1ccc(-c2c3c(nc4sc(C(=O)Nc5ccc(Cl)cc5)c(N)c24)CC(C)(C)CC3=O)cc1	.	.	.	0%	.	-3%
COC(=O)C1=C(C(=O)OC)[C@@H]2N(C)c3ccccc3[C@@]23C[C@@H](C(=O)OC)N(S(=O)(=O)c2ccc([N+](=O)[O-])cc2)C3=N1	-12%	-6%[11.4 µM]	.	.	7%	.
COc1ccc(S(=O)(=O)Nc2nc3ccccc3nc2Nc2ccc3c(c2)OCO3)cc1	14%	0%	-3%	0%	-1%	-14%
CCc1ccc2oc(-c3ccc(OC)cc3)cc(=Nc3c(C)n(C)n(-c4ccccc4)c3=O)c2c1	79µM*	?	?	1%	28%	-16%
COc1cc(/C=N/n2cc(-c3ccccc3)[nH]c2=S)cc(OC)c1O	20µM*	?	21%	-1%	.	-6%
COC(=O)CC1C(=O)NCCN1C(=O)c1ccccc1 (stereo unspecified)	14%	-4%	-8%[46.1 µM]	0%	4%[38.3 µM]	-21%
CC[C@H](C)[C@H](NC(=O)CNC(=O)[C@H](CCCNC(=N)N)NC(=O)[C@H](CO)NC(=O)[C@H](C)NC(=O)[C@H](Cc1ccc(O)cc1)NC(=O)[C@H](Cc1c[nH]c2ccccc12)NC(=O)[C@H](C)NC(=O)[C@@H]1CCCN1C(=O)[C@H](CC(N)=O)NC(=O)[C@@H](NC(=O)[C@H](CC(=O)O)NC(=O)[C@@H]1CCCN1C(=O)[C@@H](N)[C@@H](C)O)[C@@H](C)CC)C(=O)N[C@@H](CCCNC(=N)N)C(=O)N1CCC[C@H]1C(=O)N[C@H](C(=O)NCC(=O)N[C@@H](CCCNC(=N)N)C(=O)N[C@@H](Cc1ccccc1)C(N)=O)C(C)C	?	.	.	.	.	0%
COc1cccc(C2C3=C(N=c4s/c(=C\c5ccc(OCC(=O)O)cc5)c(=O)n42)c2ccccc2CC3)c1 (stereo unspecified)	56µM*	-6%	-58%	3%	.	?
Cc1cccc(CS(=O)(=O)Cc2ccc(C(=O)NC(C)c3ccccc3)o2)c1 (stereo unspecified)	9%	.	.	2%	.	-3%
CN(CCOC(=O)c1ccco1)Cc1ccccc1	9%	2%	5%[46.1 µM]	1%	6%[38.3 µM]	0%
CCOC(=O)N1CCC(=NNS(=O)(=O)c2cccc([N+](=O)[O-])c2)CC1	56µM*	-1%	-2%[46.1 µM]	4%	15%[38.3 µM]	-5%
CC(=O)N(Cc1cc(=O)[nH]c2ccccc12)c1ccccc1	8%	-5%	-14%[46.1 µM]	-1%	40%[38.3 µM]	-25%
CCCCCOC(=O)Cn1c(=O)oc2ccccc21	-12%	-5%	0%[46.1 µM]	0%	25%[38.3 µM]	0%
